Test results reported in the supplement of paper PMC10849652.
Targets with a hit are over-represented here; the source holds about 7,900 in all. About 0.6% of all pairs of compound and target were hits.

Legend:
Assay in all cases: log2 fold change, soluble protein after heating vs DMSO (PISA); higher = thermal stabilisation; K562 cells, 10 uM, 30 min; active = over 0.2 and 3.5 SD of the protein, either way, in both replicates (recomputed)
erlotinib = compound: C#Cc1cccc(Nc2ncnc3cc(OCCOC)c(OCCOC)cc23)c1 [erlotinib]
Outline: (§1)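 Soluble protein was defined as the supernatant after 21,000xg for 90 min. It came from K562 cells at 2×10^6 cells/mL given 10 μM compound for 30 min, heated in aliquots for 3 min across 48°C-58°C, pooled, and extracted in PBS with 0.5% NP-40 at 4°C, and was quantified by TMTpro 16plex LC-MS/MS with equalised channel sums. Thermal stability against control samples, from duplicates, is reported as log2 fold change.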

[1] = compound: C/C(=N\NC(=O)C1=CC(=CC=C1)S(=O)(=O)N2CCOCC2)/C3=C(C=CC(=C3)Cl)O
Outline: as §1

[2] = compound: C1=CC(=C(C=C1Cl)C2=NC3=NC=CN=C3C(=N2)NC4=CC=NC=C4)F
Outline: as §1

[3] = compound: C1=CC(=CC=C1C2=NC3=C(N2)C=C(C=C3)C(=O)N)OC4=CC=C(C=C4)Cl
Outline: as §1

[4] = compound: C1=CC2=C(C=CC(=C2)/C=C\3/C(=O)NC(=NCC4=CC=CS4)S3)N=C1
Outline: as §1

[5] = compound: C1=CC2=NC=CN=C2C=C1/C=C/3\C(=O)NC(=O)S3
Outline: as §1

[6] = compound: C1=CC=C(C=C1)C2=NC(=C(N2)C3=CC=NC=C3)C4=CC(=C(C=C4)Cl)O
Outline: as §1

[7] = compound: C1=CC=C2C(=C1)C3=NNC4=CC=CC(=C43)C2=O
Outline: as §1

[8] = compound: C1CCN(C1)C(=O)NC2=CC=CC(=C2)NC3=NC=C(C(=N3)NCCC4=CN=CN4)Br
Outline: as §1

[9] = compound: C1CN(CCC1(CC2=CC=C(C=C2)Cl)N)C3=NC=NC4=C3C=CN4
Outline: as §1

Measured: log2 fold change

IRF2BPL (UniProt Q9H1B7)
inactive: erlotinib -0.021 | [1] 0.023 | [2] 0.068 | [3] 0.04 | [4] -0.03 | [5] 0.064 | [6] 0.089 | [7] 0.025 | [8] -0.041 | [9] -0.022

MED1 (UniProt Q15648)
Chain of UniProt Q15648 (Q15648 whole entry, looked up): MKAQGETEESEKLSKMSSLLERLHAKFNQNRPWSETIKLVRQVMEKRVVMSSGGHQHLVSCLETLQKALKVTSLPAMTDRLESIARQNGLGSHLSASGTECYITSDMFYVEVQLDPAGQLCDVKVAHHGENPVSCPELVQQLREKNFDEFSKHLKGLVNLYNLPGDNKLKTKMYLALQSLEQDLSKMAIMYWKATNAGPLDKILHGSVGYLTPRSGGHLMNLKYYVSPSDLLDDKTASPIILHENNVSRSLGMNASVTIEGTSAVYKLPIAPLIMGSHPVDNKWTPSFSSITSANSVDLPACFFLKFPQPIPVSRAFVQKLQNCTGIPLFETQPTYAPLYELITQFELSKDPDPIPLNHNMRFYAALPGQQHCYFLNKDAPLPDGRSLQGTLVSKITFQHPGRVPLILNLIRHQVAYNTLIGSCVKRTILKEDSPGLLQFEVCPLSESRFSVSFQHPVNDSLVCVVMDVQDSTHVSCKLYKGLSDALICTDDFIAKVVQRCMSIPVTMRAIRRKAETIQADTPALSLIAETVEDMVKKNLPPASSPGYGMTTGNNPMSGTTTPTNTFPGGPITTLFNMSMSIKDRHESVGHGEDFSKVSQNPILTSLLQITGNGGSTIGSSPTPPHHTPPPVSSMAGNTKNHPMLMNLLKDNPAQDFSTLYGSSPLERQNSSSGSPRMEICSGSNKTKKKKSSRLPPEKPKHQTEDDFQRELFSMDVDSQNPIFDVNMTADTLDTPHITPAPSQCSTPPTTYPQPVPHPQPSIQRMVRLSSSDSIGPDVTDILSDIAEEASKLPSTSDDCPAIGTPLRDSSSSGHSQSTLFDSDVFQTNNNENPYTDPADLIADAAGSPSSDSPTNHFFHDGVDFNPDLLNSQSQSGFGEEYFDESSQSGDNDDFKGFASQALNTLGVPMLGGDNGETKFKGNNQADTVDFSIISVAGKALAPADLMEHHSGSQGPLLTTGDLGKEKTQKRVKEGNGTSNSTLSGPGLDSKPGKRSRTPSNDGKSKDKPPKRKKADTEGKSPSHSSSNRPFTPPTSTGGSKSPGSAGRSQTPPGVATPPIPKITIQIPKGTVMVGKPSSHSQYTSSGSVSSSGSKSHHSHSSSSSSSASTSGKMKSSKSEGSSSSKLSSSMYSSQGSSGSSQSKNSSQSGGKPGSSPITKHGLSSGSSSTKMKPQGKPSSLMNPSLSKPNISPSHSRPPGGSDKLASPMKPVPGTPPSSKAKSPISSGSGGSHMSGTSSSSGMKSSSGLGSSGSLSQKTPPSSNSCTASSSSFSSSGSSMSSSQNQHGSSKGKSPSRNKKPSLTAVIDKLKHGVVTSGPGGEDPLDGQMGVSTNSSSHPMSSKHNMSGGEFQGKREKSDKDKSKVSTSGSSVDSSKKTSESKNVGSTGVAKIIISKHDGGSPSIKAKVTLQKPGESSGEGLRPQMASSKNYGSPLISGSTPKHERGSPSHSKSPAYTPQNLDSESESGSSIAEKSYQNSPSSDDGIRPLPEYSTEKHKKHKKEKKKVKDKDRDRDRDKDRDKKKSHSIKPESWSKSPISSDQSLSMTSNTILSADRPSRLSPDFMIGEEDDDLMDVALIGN
inactive: erlotinib -0.022 | [1] -0.011 | [2] -0.118 | [3] -0.001 | [4] 0.04 | [5] 0.043 | [6] -0.03 | [7] -0.043 | [8] 0.016 | [9] -0.025

KLC2 (UniProt Q9H0B6)
Chain of UniProt Q9H0B6 (Q9H0B6 whole entry, looked up): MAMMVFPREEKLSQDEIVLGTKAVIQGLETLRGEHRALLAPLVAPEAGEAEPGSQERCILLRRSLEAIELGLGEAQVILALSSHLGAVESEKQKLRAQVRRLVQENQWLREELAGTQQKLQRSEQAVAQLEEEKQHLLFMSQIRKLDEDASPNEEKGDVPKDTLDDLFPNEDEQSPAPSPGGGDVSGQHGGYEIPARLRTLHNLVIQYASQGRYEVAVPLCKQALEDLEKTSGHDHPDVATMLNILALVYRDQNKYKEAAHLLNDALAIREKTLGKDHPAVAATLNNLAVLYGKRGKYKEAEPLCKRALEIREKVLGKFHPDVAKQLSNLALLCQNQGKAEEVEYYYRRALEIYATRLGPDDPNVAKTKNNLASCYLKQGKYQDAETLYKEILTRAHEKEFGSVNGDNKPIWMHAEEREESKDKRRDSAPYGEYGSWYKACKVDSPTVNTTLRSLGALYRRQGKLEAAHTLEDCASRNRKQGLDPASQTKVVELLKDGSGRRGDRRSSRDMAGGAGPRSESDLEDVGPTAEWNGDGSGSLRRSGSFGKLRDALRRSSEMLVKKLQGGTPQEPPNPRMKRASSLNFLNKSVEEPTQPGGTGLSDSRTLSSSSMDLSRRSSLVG
inactive: erlotinib 0.036 | [1] 0.063 | [2] 0.008 | [3] -0.044 | [4] 0.078 | [5] 0.025 | [6] -0.039 | [7] 0.006 | [8] -0.063 | [9] -0.007

IRF3 (UniProt Q14653)
Chain of UniProt Q14653 (Q14653 whole entry, looked up): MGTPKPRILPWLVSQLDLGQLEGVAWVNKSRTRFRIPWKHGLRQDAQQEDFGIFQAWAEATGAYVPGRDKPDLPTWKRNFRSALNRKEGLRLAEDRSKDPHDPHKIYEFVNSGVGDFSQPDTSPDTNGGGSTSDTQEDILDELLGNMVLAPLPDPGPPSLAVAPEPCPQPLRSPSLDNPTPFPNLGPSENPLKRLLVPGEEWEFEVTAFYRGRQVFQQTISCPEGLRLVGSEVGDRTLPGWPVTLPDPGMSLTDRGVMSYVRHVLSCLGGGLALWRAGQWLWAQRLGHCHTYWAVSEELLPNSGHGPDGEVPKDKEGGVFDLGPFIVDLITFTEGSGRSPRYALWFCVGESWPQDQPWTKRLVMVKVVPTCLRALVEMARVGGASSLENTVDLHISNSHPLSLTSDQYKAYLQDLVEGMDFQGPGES
inactive: erlotinib 0.042 | [1] 0.056 | [2] 0.019 | [3] -0.022 | [4] 0.046 | [5] -0.022 | [6] -0.036 | [7] 0 | [8] -0.055 | [9] -0.008

IRAK4 (UniProt Q9NWZ3)
Chain of UniProt Q9NWZ3 (Q9NWZ3 whole entry, looked up): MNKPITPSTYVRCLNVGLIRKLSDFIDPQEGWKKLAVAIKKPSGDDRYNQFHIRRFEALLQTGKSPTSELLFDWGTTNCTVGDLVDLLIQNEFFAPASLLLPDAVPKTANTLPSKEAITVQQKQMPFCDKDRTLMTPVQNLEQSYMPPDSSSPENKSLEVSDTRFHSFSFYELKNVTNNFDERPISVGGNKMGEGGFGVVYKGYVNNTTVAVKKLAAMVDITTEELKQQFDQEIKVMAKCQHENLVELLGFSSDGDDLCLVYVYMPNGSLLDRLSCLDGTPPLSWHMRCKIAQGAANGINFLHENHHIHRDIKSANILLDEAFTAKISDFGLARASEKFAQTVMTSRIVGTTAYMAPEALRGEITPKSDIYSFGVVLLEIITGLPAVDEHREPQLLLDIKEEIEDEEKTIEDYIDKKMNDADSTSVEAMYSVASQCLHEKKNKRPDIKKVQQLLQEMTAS
inactive: erlotinib 0.041 | [1] -0.009 | [2] 0.068 | [3] -0.038 | [4] 0.059 | [5] -0.023 | [6] 0.011 | [7] -0.004 | [8] 0.069 | [9] -0.074

MED12 isoform 2 (UniProt Q93074)
inactive: erlotinib 0.022 | [1] 0.04 | [2] -0.031 | [3] 0.188 | [4] 0.101 | [5] 0.121 | [6] 0.012 | [7] -0.361 | [8] 0.193 | [9] -0.11

LMNB1 (UniProt P20700)
inactive: erlotinib -0.06 | [1] 0.071 | [2] 0.001 | [3] 0.029 | [4] -0.073 | [5] 0.064 | [6] -0.07 | [7] -0.151 | [8] -0.079 | [9] 0.001

LUC7L (UniProt Q9NQ29)
Chain of UniProt Q9NQ29 (Q9NQ29 whole entry, looked up): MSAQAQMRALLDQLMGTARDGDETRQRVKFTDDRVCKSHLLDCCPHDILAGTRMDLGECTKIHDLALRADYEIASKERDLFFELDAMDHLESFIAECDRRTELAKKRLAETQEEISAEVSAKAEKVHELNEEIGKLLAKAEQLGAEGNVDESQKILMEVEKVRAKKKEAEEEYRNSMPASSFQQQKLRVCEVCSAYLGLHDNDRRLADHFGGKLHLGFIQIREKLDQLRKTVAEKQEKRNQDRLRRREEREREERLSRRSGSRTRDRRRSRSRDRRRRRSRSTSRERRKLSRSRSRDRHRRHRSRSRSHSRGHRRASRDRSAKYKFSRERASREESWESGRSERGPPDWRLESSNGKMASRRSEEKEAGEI
inactive: erlotinib -0.084 | [1] 0.043 | [2] -0.092 | [3] 0.114 | [4] -0.062 | [5] -0.003 | [6] -0.105 | [7] -0.016 | [8] -0.016 | [9] -0.035

MAN2B2 (UniProt Q9Y2E5)
Chain of UniProt Q9Y2E5 (Q9Y2E5 whole entry, looked up): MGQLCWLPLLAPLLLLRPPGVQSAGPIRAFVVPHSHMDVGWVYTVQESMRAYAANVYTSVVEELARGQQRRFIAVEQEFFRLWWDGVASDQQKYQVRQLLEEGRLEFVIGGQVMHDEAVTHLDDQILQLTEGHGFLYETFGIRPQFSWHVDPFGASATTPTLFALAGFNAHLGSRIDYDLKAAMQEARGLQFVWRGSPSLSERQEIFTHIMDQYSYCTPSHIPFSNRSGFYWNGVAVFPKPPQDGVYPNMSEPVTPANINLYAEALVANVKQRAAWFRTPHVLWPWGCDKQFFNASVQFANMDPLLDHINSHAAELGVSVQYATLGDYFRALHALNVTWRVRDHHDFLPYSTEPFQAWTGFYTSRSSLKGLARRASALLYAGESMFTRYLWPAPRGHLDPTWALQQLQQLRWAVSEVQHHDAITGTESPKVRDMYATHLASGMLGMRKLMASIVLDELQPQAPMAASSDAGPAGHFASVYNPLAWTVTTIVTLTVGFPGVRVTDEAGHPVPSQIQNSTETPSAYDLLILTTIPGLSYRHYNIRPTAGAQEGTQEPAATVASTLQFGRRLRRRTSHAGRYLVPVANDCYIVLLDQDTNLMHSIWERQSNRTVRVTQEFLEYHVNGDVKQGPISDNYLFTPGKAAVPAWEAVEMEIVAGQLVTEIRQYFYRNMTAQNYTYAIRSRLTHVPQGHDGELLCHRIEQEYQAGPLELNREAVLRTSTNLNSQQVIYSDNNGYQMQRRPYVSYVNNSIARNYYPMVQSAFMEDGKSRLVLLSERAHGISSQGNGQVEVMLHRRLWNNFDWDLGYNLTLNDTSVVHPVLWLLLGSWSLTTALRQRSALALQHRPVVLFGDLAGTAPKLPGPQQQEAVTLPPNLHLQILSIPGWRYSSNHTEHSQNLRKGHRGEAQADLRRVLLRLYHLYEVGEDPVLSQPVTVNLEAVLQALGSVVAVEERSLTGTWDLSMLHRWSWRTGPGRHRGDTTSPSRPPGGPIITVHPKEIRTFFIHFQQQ
inactive: erlotinib -0.035 | [1] 0.005 | [2] -0.008 | [3] -0.003 | [4] 0.076 | [5] 0.025 | [6] -0.07 | [7] 0.063 | [8] -0.02 | [9] -0.186

MAPKAPK2 (UniProt P49137)
inactive: erlotinib 0.033 | [1] 0.059 | [2] 0.186 | [3] -0.011 | [4] 0.064 | [5] 0.008 | [6] 0.207 | [7] -0.069 | [8] 0.047 | [9] 0.002

LTO1 (UniProt Q8WV07)
Chain of UniProt Q8WV07 (Q8WV07 whole entry, looked up): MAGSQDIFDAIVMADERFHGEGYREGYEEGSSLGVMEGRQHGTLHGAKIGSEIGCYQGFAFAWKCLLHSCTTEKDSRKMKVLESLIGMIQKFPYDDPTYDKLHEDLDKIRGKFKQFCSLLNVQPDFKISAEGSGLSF
inactive: erlotinib -0.095 | [1] 0.072 | [2] 0.032 | [3] 0.059 | [4] 0.002 | [5] 0.089 | [6] -0.035 | [7] -0.052 | [8] -0.032 | [9] 0.169

INTS5 (UniProt Q6P9B9)
inactive: erlotinib -0.027 | [1] 0.025 | [3] -0.086 | [4] -0.023 | [5] 0.097 | [6] -0.138 | [7] -0.18 | [8] -0.126 | [9] -0.033
active: [2] -0.403

LPIN1 isoform 7 (UniProt Q14693)
inactive: erlotinib 0.027 | [1] 0.068 | [2] 0.059 | [3] -0.043 | [4] -0.001 | [5] -0.102 | [6] -0.031 | [7] 0.015 | [8] -0.033 | [9] 0.025

MAGOHB (UniProt Q96A72)
Chain of UniProt Q96A72 (Q96A72 whole entry, looked up): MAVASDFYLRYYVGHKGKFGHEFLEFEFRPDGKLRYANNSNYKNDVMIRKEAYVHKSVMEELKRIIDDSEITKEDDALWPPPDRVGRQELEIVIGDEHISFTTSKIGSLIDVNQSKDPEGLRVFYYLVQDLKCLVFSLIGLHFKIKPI
inactive: erlotinib 0.011 | [1] 0.124 | [2] 0.025 | [3] -0.002 | [4] -0.16 | [5] -0.013 | [6] -0.032 | [7] 0.071 | [8] -0.157 | [9] -0.061
